Compound activity as filed in PubChem.
POLH inh = DNA polymerase eta (human) inhibition. Q9Y253. recombinant Pol eta, fluorescent DNA replication assay. Potency, µM (doses to about 114 µM), for the others: at the highest dose activity change, negative = inhibition, hits mostly inhibitors. 1.2% of 390,000 active; also: % is scaled to controls: 0 for no effect and ±100 for the full control effect
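Pol eta at 10 nM preincubated with compounds 15 min at room temperature; reaction started with fluorescent substrate (50 nM final) and read kinetically at 0 and 10 min.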
POLB inh = blocks human DNA polymerase beta activity | P06746 | Pol beta primer extension/strand displacement, fluorescence kinetic | Potency, µM (titrated, usually from 114 µM), without a hit: top-dose activity change, negative = inhibition, most hits filed as inhibitors | 1.3% of 340,000 active; also: % is scaled to controls: 0 for no effect and ±100 for the full control effect
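Pol beta (10 nM) was preincubated with compound for 15 min at room temperature. The reaction was then started with 50 nM substrate and read immediately and after a further 10 min at room temperature.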
FEN1 inhibitor = blocks human flap endonuclease 1 | P39748 | Recombinant FEN1 flap cleavage, fluorescence, 15 min | Potency, µM (highest dose often 114 µM), for the others: at the top dose activity change, negative = inhibition, usual class: inhibitors | 0.35% of 390,000 active | AID 588795; also: % is scaled to controls: 0 for no effect and ±100 for the full control effect; nearly all actives have a fitted effect of over 65% in size
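Compounds are tested as a concentration series against 10 nM FEN1; after a 15 min room-temperature preincubation, 50 nM substrate starts cleavage, with plate reads at 0 and 15 min. Normalized responses are fitted by a Hill equation.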
WRN helicase inh = inhibitors of human WRN helicase; Potency, µM (titrated, usually from 114 µM), for inactives: at the highest dose activity change, negative = inhibition, usual class: inhibitors; Q14191; WRN helicase unwinding, fluorescent forked duplex, kinetic; 0.46% of 360,000 active; also: % is scaled to controls: 0 for no effect and ±100 for the full control effect; nearly all actives have a fitted effect of over 55% in size
Target sequence (Q14191 whole entry, looked up): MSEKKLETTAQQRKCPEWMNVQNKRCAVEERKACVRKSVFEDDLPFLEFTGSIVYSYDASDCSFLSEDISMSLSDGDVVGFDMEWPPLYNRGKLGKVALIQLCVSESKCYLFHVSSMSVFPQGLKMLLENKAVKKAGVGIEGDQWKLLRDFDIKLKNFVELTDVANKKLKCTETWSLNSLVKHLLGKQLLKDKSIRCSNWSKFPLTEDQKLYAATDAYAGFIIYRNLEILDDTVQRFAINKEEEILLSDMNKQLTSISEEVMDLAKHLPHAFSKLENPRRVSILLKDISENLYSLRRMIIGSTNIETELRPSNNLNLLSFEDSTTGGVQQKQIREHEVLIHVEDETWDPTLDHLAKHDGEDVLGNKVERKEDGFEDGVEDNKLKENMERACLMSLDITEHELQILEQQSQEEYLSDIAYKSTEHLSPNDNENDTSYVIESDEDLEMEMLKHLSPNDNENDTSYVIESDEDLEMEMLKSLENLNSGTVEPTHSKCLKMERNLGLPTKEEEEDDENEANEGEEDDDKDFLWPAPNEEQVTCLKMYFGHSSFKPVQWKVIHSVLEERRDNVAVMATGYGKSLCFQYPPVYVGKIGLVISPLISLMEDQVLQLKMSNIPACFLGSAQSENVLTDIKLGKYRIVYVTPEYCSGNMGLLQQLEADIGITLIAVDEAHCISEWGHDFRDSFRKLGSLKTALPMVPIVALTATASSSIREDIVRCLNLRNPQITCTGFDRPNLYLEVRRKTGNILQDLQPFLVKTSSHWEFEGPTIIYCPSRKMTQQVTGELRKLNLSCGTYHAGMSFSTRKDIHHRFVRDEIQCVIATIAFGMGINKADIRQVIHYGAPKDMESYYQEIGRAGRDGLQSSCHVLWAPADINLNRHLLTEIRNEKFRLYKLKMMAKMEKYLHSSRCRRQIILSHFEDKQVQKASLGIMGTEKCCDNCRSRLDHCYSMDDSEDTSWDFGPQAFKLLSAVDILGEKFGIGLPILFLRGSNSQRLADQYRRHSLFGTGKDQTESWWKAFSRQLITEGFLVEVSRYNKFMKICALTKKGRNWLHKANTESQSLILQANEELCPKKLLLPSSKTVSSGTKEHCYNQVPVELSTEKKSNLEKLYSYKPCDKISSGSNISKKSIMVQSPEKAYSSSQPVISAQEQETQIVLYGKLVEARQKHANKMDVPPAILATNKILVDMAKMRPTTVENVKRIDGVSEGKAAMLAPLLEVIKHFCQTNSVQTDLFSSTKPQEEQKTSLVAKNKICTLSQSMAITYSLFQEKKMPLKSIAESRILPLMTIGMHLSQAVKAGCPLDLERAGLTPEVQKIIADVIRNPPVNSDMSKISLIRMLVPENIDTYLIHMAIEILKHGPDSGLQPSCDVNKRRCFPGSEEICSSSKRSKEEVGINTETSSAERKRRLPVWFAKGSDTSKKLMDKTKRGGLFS
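Kinetic fluorescence helicase assay: unwinding of a quenched forked DNA duplex (100 nM final) with 2 mM ATP final raises red fluorescence (525/598 nm). Compounds sat 15 min at room temperature with 20 nM WRN beforehand.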
Pol kappa inh = blocks human DNA polymerase kappa activity | Q9UBT6 | AID 588579 | purified Pol kappa, fluorescent DNA synthesis assay, 10 min | Potency, µM (series often up to 107 µM), inactives show at the highest dose activity, negative = inhibition, most hits filed as inhibitors | 0.53% of 400,000 active; also: % is scaled to controls: 0 for no effect and ±100 for the full control effect
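Activity was followed as the change in fluorescence between reads at 0 and 10 min after starting the reaction with 50 nM substrate. Beforehand, 10 nM polymerase had been preincubated with compound for 15 min at room temperature.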
Pol iota inh = inhibitors of human DNA polymerase iota; Pol iota fluorescent replication assay, 10 min; 1% of 390,000 active; Potency, µM (highest dose often 115 µM), for inactives: at the top dose activity, negative = inhibition, actives largely listed as inhibitors; Q9UNA4
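Pol iota at 10 nM preincubated 15 min with compounds at room temperature; reaction started with fluorescent substrate, 50 nM final. Fluorescence read kinetically at 0 and 10 min; buffer-only wells as negative control.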
* = called active by the depositor; ! = repeats disagree; [ ] = dose if it differs, or a comment. This is a sample that favours compounds with a hit; in the whole collection about 2.4% have one here. Calls follow the shape of the dose curve; as a rule, active = well fitted curve in the direction sought with a large enough effect; inconclusive = small, poorly fitted or top-dose-only effect, or another doubt; inactive = no such curve, though single readings can be large; an effect the other way counts as inactive or inconclusive. Potency is read from the fitted curve at half-maximal effect.

`C[C@@H]1O[C@@H](OC[C@H]2O[C@@H](Oc3cc(O)c4c(=O)cc(-c5ccc(O)c(O)c5)oc4c3)[C@H](O)[C@@H](O)[C@@H]2O)[C@H](O)[C@H](O)[C@H]1O` gave POLH inh -7.8%, FEN1 inhibitor -23.0%, WRN helicase inh -3.2%, Pol kappa inh -5.8% and Pol iota inh -21.5%.
COc1cc(C(c2c(C)[nH][nH]c2=O)c2c(C)[nH][nH]c2=O)ccc1OC(=O)c1ccccc1OC was read as POLH inh 7.6%, POLB inh -0.6%, FEN1 inhibitor -19.1%, Pol kappa inh 5.8% and Pol iota inh inconclusive.
O=C(c1ccc2c(=O)n3c(nc2c1)CCCCC3)N1CCN(C(c2ccccc2)c2ccccc2)CC1 was read as POLH inh -14.0%, POLB inh 24.2%, FEN1 inhibitor -3.9%, WRN helicase inh -19.7%, Pol kappa inh -3.1% and Pol iota inh 89.1µM*.
For COCCN=c1scc(-c2ccccc2)n1/N=C/c1c[nH]c2ccccc12 the results were POLH inh -7.8%, POLB inh 14.3%, FEN1 inhibitor -24.3%, WRN helicase inh -12.3%, Pol kappa inh -14.6% and Pol iota inh -7.1%.
For Cn1cccc1-c1cc(C(=O)N/N=C/C=C/c2ccccc2)[nH]n1 the results were POLH inh -4.8%, POLB inh 10µM*, FEN1 inhibitor -21.6%, WRN helicase inh -6.1%, Pol kappa inh inconclusive and Pol iota inh inconclusive.
Screening CC(=O)OCC(=O)[C@@]1(O)CCC2C3CC[C@H]4CC(O)CC[C@@]4(C)C3C(=O)C[C@]21C (stereo not given in full) returned Pol kappa inh -6.8%[60.1 µM].
`CC(C)CNC(=O)C1Nc2ccc(C(F)(F)F)cc2C2C=CCC12` (stereo not given) gave POLH inh -4.9%, FEN1 inhibitor -11.9%, WRN helicase inh -4.6%, Pol kappa inh -32.3% and Pol iota inh -5.1%.
COc1ccc2cc(CCNS(=O)(=O)c3ccc(C)cc3)c(=O)[nH]c2c1 was read as POLH inh -10.0%, POLB inh 5.4%, FEN1 inhibitor -10.7%, Pol kappa inh 12.3% and Pol iota inh 17.7%.
`COC(=O)c1ccc(Cn2c(O)c(N=NC(N)=S)c3ccccc32)o1` gave POLH inh 50.1µM*, POLB inh inconclusive, FEN1 inhibitor -12.8%, WRN helicase inh -3.6%[11.6 µM], Pol kappa inh inconclusive and Pol iota inh 31.6µM*.
`O=C(CCl)N1c2ccccc2Sc2ccc3ccccc3c21` gave POLH inh 14.1µM* and WRN helicase inh -15.8%.
COC(=O)CNC(=O)C1Nc2ccccc2C2C=CCC12 (stereo not given) was read as POLH inh inconclusive, FEN1 inhibitor -20.2%, WRN helicase inh 0.7%, Pol kappa inh -19.6% and Pol iota inh inconclusive.
For O=c1cc(O)c2c(=O)n(-c3ccccc3)c3ccccc3c2o1 the results were POLH inh inconclusive, POLB inh 22.4µM*, FEN1 inhibitor 1.9%, WRN helicase inh -13.8%, Pol kappa inh -25.7% and Pol iota inh 5.5%.
Screening COc1ccc(CCn2c(C)cc(C(=O)COC(=O)c3ccc(NC(=O)CC#N)cc3)c2C)cc1 returned POLH inh 79.4µM*, POLB inh 12.7%, FEN1 inhibitor -18.4%, WRN helicase inh -27.4%, Pol kappa inh inconclusive and Pol iota inh inconclusive.
CCCN(CC(=O)Nc1ccccc1C)C(=O)Cc1c[nH]c2ccccc12 was read as POLH inh -8.3%, FEN1 inhibitor 6.7%, WRN helicase inh 2.7%, Pol kappa inh 2.4% and Pol iota inh 3.7%.
For COc1cc(N)c(NC(=O)/C=C/c2nc3cc(OC)c(OC)cc3[nH]2)cc1OC the results were FEN1 inhibitor 1.7%, Pol kappa inh -4.2% and Pol iota inh 45.5%.
`Cc1nc(CC(=O)NNS(=O)(=O)c2ccc3ccccc3c2)cs1` gave POLH inh -27.8%, POLB inh -2.4%, FEN1 inhibitor 4.4%, WRN helicase inh 1.5%, Pol kappa inh -0.1% and Pol iota inh 1.6%.
CC(=O)Nc1ccc(S(=O)(=O)N/N=C/c2ccc(C)o2)cc1 was read as POLH inh inconclusive, POLB inh inconclusive, FEN1 inhibitor 18.6%, WRN helicase inh -2.8%, Pol kappa inh -14.4% and Pol iota inh 25.1µM*.
For CCC(=O)N1CCc2cc(S(=O)(=O)NC(CC(C)C)C(=O)Nc3cc(C)ccc3OC)ccc21 (stereo not given) the results were POLH inh -6.0%, POLB inh 0.9%, FEN1 inhibitor -6.4%, Pol kappa inh -5.6% and Pol iota inh -4.7%.
Screening COC(=O)c1cccc(-c2ccc(C(c3c(C)[nH][nH]c3=O)c3c(C)[nH][nH]c3=O)o2)c1 returned POLH inh -5.3%, POLB inh inconclusive, FEN1 inhibitor -23.7%, WRN helicase inh inconclusive, Pol kappa inh -7.3% and Pol iota inh 7.08µM*.
CCC(Sc1nc2ccsc2c(=O)n1CCC(=O)O)C(=O)Nc1ccc(Cl)cc1 (stereo not given) was read as POLH inh -13.7% and WRN helicase inh 3.7%.
Screening Cc1ccc(-c2cc(C(=O)N/N=C/c3ccccc3)n[nH]2)o1 returned POLH inh -2.0%, POLB inh inconclusive, FEN1 inhibitor 4.2%, WRN helicase inh 4.5%, Pol kappa inh 0.0% and Pol iota inh 12.2%.
For O=C(COC(=O)C12CC3CC(CC(O)(C3)C1)C2)NCc1ccco1 the results were FEN1 inhibitor 16.8%, Pol kappa inh 0.3% and Pol iota inh -9.7%.
For Cc1cc2c(C)nc(N/N=C/c3ccc([N+](=O)[O-])cc3)nc2o1 the results were POLH inh inconclusive, POLB inh -19.1%, FEN1 inhibitor -11.1%, WRN helicase inh -25.6%[11.6 µM], Pol kappa inh -13.1% and Pol iota inh 35.5µM*.
Screening C=C(/C=C/c1ccc(N(C)C)cc1)c1nc2ccccc2s1 returned FEN1 inhibitor 25.1µM*, Pol kappa inh inconclusive and Pol iota inh inconclusive.
Screening COc1ccc(CCNC(=O)CCc2nc3sc4c(c3c(=O)[nH]2)CCCC4)cc1 returned POLH inh inconclusive, POLB inh 35.5µM*, FEN1 inhibitor -13.6%, WRN helicase inh -27.7%, Pol kappa inh -26.8% and Pol iota inh inconclusive.
For O=C(CSC1=Nc2ccccc2N=C(c2ccc(F)cc2)C1)NCc1ccccc1 the results were POLH inh -16.9%, POLB inh -5.1%, FEN1 inhibitor 4.5%, Pol kappa inh -14.4%[60.1 µM] and Pol iota inh 6.1%.
For CCn1c2ccccc2c2cc(/C=N/n3c(-c4cc(C)[nH]n4)n[nH]c3=S)ccc21 the results were POLH inh inconclusive, POLB inh 50.1µM*, FEN1 inhibitor inconclusive, WRN helicase inh -12.4%[11.6 µM], Pol kappa inh -17.4% and Pol iota inh inconclusive.
Screening CN(C)c1ccc(/C=C/c2nc3ccccc3s2)cc1 returned POLH inh -3.9%, POLB inh 26.5%, FEN1 inhibitor 50.1µM*!, WRN helicase inh 5.4%, Pol kappa inh inconclusive and Pol iota inh 89.1µM*!.
